ELG1 genotoxic: induces genotoxicity in HEK293T cells with luciferase-tagged ELG1; AID 504466; actives 1.3% (n = 330,000); Potency, µM (doses to about 46 µM), most hits filed as activators; HEK293T ELG1-luciferase reporter, luminescence, 16 h; also: nearly all actives have a fitted effect of over 60% in size
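Luminescence read-out: rising ELG1-luciferase signal, reflecting elevated ELG1 protein under genetic stress, flags genotoxic compounds. Cells were treated for 16 hr at 37 °C before ONE-Glo detection.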
FLuc modulator: firefly luciferase modulation, counter-screen for miR-21 project | P08659 | purified FLuc, Km substrates, luminescence inhibition | Potency, µM (titrated, usually from 57.5 µM), most hits filed as inhibitors | actives 6.9% (n = 360,000) | AID 588342; also: nearly all actives have a fitted effect of over 55% in size
Target sequence (P08659 whole entry, looked up): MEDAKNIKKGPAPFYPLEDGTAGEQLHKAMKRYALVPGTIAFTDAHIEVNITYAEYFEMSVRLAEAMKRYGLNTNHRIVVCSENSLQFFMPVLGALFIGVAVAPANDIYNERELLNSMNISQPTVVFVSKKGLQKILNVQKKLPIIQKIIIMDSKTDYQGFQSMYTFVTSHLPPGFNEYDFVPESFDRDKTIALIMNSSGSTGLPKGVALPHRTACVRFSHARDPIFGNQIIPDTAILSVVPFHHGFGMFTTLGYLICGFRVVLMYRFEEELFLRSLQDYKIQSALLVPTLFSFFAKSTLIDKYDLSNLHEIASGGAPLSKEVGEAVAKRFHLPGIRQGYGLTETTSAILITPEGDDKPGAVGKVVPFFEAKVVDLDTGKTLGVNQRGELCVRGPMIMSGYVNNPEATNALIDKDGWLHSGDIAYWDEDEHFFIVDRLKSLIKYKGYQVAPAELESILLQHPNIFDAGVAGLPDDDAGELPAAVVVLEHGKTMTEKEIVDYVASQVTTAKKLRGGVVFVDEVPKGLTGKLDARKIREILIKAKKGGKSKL
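Purified P. pyralis luciferase (10nM final) with 10uM D-luciferin and 10uM ATP (Km levels) in 50mM Tris acetate pH 7.5, 10mM Mg acetate, 0.01% Tween-20, 0.05% BSA; qHTS 6-point titration, ~60 µM downward; luminescence read.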
KinaseGlo FLuc: blocks Kinase-Glo luciferase, a counter-screen artifact | Q27757 | Kinase-Glo luciferase, ATP luminescence, 8 min | Potency, µM (top dose mostly 38.3 µM), hits mostly inhibitors | actives 0.28% (n = 200,000) | AID 1379; also: nearly all actives have a fitted effect of over 60% in size
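Substrate mix (final 50 mM imidazole pH 7.2, 50 mM KCl, 7 mM MgCl2, 10 uM ATP, 0.01% Tween 20, 0.05% BSA) plus pin-tool compound, then Kinase-Glo detection mix; 8 min ambient, luminescence read.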
Rab9 prom act: activates the Rab9 promoter | Huh7 Rab9 promoter-luciferase reporter, luminescence, 24 h | Potency, µM (doses to about 9.22 µM), hits mostly activators | actives 2.8% (n = 320,000); also: nearly all actives have a fitted effect of over 60% in size
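Luminescence read-out: Huh7 cells stably expressing Rab9-luciferase, treated 24 h with compound at 37 °C, then lysed with luciferase reagent for 10 min at ambient before reading.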
NPC1 promoter act: activates the NPC1 promoter; Huh7 NPC1 promoter luciferase reporter, 24 h; Potency, µM (doses to about 9.22 µM), hits mostly activators; actives 2.4% (n = 320,000); also: nearly all actives have a fitted effect of over 60% in size
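Luminescence from an NPC1 promoter-driven luciferase reporter in stably transfected Huh7 cells was measured after 24 h compound treatment at 37 °C, followed by 10 min ambient incubation with luciferase detection reagent.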
SMN2 splice enh: SMN2 splice variant enhancement. HEK293 SMN2-luciferase splicing reporter, luminescence, 30-36 h. actives 2.8% (n = 210,000). Potency, µM (highest dose often 46.1 µM), hits mostly activators. AID 1458; also: nearly all actives have a fitted effect of over 55% in size
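HEK293 cells carry an SMN2 minigene-luciferase reporter in which exon 7 inclusion puts luciferase in frame. Cells were seeded at 2000 cells/well, attached for 10-12 hours, then exposed to compounds for 30-36 hours at 37C before ONE-Glo luminescence.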
A number is an active result; n = inactive; u = inconclusive; x = no result given; ! = not active in a repeat; [ ] = another dose, or the depositor's remark. An excerpt weighted towards active compounds, which were near 7.5% of everything screened. Calls follow the shape of the dose curve; as a rule, active = well fitted curve in the direction sought with a large enough effect; inconclusive = small, poorly fitted or top-dose-only effect, or another doubt; inactive = no such curve, though single readings can be large; an effect the other way counts as inactive or inconclusive.

SMILES	ELG1 genotoxic	FLuc modulator	KinaseGlo FLuc	Rab9 prom act	NPC1 promoter act	SMN2 splice enh
O=C(CN1C(=O)COc2ccc(Cl)cc21)Nc1ccc(F)cc1	x	n	x	x	x	n
COc1ccc(Cc2nc(C(=O)Nc3ccc(F)cc3)cs2)cc1	n	u	n	n	n	n
COCCNc1c(-c2ccc(OC)c(OC)c2)nc2ccc(Cl)cn12	n	n	n	n	n	x
Cc1cc(Cl)ccc1NC(=O)COC(=O)c1c(C)noc1C	n	n	x	n	n	x
O=C(COC(=O)C1C2CC3OC(=O)C1C3C2)Nc1cccc(Cl)c1 (stereo not drawn)	n	u	x	n	n	x
C/C(=N\Nc1ccccn1)c1ccc(N2CCOCC2)cc1	u	13.5µM	n	2.24µM	u	14.1µM
Cc1ccc2nc(NC(=O)CSc3nnc(C)c(=O)n3N)sc2c1	u	u	n	u	n	u
Cc1ccc2c(c1)C(=O)C(=O)N2CCOc1ccccc1	u	13.5µM	n	n	n	n
COc1ccc(/C=C/C(=O)OCC(=O)NC2CCCCC2C)c(OC)c1 (stereo not drawn)	n	x	x	n	n	x
CC(C)c1ccc(NC(=O)CSC2=Nc3ccccc3C3=NC(CC(=O)NCc4ccc(F)cc4)C(=O)N23)cc1 (stereo not drawn)	x	n	x	x	x	x
CCCn1nnc(NC(=O)c2sc3ccccc3c2Cl)n1	9.2µM	26.9µM	n	3.16µM	u	u
CC1CCN(c2nc3ccc(C(=O)NCc4ccccc4)cc3s2)CC1	x	12µM	x	x	x	n
Cc1ccn(-c2ccc(NC(=O)c3cccs3)cc2)n1	u	3.01µM	x	0.631µM	0.708µM	x
O=C(Nc1ccc(-c2nc3cccnc3s2)cc1)C1CCCO1 (stereo not drawn)	u	0.6µM	u	0.1µM	0.13µM	1.1µM
O=C(O)c1cccc(NC(=S)NC(=O)c2ccc(-c3ccccc3)cc2)c1	u	1.07µM	n	u	0.355µM	3.16µM
O=C(/C=C/c1ccco1)Nc1nc(-c2ccc(F)c(F)c2)cs1	n	u	x	n	n	x
O=C(Nc1ccc(Br)cc1Cl)NC1CC1	n	n	n	n	n	x
CCCNc1nc(N)nc(-c2cc(Cl)ccc2OC)n1	n	n	n	n	n	n
CC(=O)NS(=O)(=O)c1ccc(NC(=O)c2cc(-c3ccc(C)cc3)nc3ccccc23)cc1	n	8.5µM	n	n	n	n
COc1cccc(NC(=O)CSc2nnc(-c3ccc(C)cc3)o2)c1	10.3µM	n	n	u	n	15.8µM
CCOc1ccc(C(=O)Nc2cccc3nsnc23)cc1[N+](=O)[O-]	n	n	x	n	n	x
COc1c(O)cc2oc3cc(O)c(CC=C(C)C)c(O)c3c(=O)c2c1CC=C(C)C	x	x	n	x	x	n
COc1cccc(-c2ccc(SCC(=O)N3CCc4ccccc43)nn2)c1	n	21µM	n	n	n	n
COc1ccc([N+](=O)[O-])cc1C(=O)Nc1ccc(OCC(=O)N2CCOCC2)cc1	n	n	n	n	n	n
COc1ccc(Cc2nnc(SCC(=O)Nc3ccccc3C)n(N)c2=O)cc1	n	n	x	n	n	x
SMILES	ELG1 genotoxic	FLuc modulator	KinaseGlo FLuc	Rab9 prom act	NPC1 promoter act	SMN2 splice enh
Cc1ccc(/C(N)=N/OC(=O)c2cccc(F)c2)cc1	u	3µM	x	n	n	x
COc1ccc(S(=O)(=O)Nc2ccc(-c3ccc(N4CCCC4)nn3)cc2)cc1C	n	n	x	n	n	x
COc1ccccc1C(=O)Nc1ccc(NC(=O)c2ccco2)cn1	u	6µM	x	u	u	x
O=C(Nc1cccc(NC(=O)c2ccco2)c1)c1ccc([N+](=O)[O-])cc1	n	n	x	n	n	x
Cn1c(SCc2ccc(F)cc2)nnc1-c1cccs1	u	19µM	n	3.98µM	2.24µM	u
Cc1cnc(CNc2nc(-c3ccc(N(C)C)cc3)nc3ccccc23)cn1	x	x	n	x	x	u
CCC(C)N(C(=O)c1csnn1)C(C(=O)NCc1ccc(F)cc1)c1ccccc1F (stereo not drawn)	n	n	x	n	n	x
CC(=O)N1N=C(c2cccc(Cl)c2)OC1c1ccc(C(C)C)cc1 (stereo not drawn)	18µM	24µM	n	n	n	n
C=CCNc1oc(-c2ccc(Cl)cc2)nc1C#N	n	x	x	x	x	x
CC(=O)c1ccc(N2CCN(S(=O)(=O)c3ccc(-c4coc(C)n4)cc3)CC2)cc1	x	n	x	x	x	x
Clc1ccc2nc(CSc3nnc4ccccn34)cn2c1	8.2µM	7.6µM	n	1µM	0.5µM	10µM
O=c1oc(-c2ccccc2)nc2sc3c(c12)CCCC3	n	1.2µM	u	u	n	u
Cc1ccc(NC(=O)N2CCCc3ccccc32)cc1C	u	21µM	x	n	n	x
COc1ccc(C(=O)Cc2cc3ccccc3oc2=O)cc1	u	12µM	x	u	3.5µM	x
CCN(CC)S(=O)(=O)c1cc(C(=O)Nc2cc(C)[nH]n2)ccc1Cl	u	8.5µM	x	2.5µM	2.2µM	x
Oc1ccc(Cl)cc1N=Cc1sc2ccccc2c1Cl	n	n	n	n	n	n
Cc1noc(C)c1C(=O)OCC(=O)c1ccc[nH]1	n	n	n	n	n	n
O=C(Cc1ccc(-c2ccccc2)cc1)OCC(=O)N1CCCC1=O	n	21µM	n	n	n	n
CN(CC(=O)Nc1ccccc1C(F)(F)F)C(=O)c1ccc2c(=O)n3c(nc2c1)CCC3	n	x	x	n	n	x
O=C(NNc1nc2cc3c(cc2s1)OCO3)c1ccc(F)cc1	n	u	n	n	n	n
O=C1C2C3C=CC(CC3)C2C(=O)N1c1ccc2c(c1)OCO2 (stereo not drawn)	n	17µM	n	n	n	n
Oc1ccc(-c2cn3c(n2)SCC3)cc1	n	u	n	n	n	n
COc1ccc(NC(=O)c2ccc(CNS(=O)(=O)c3ccc4c(c3)C(C)(C)C(=O)N4C)cc2)cc1	x	n	x	x	x	x
CCc1nn2c(=O)cc(COC(=O)c3ccccc3NC(=O)c3ccc(C(C)(C)C)cc3)nc2s1	x	5.4µM	x	x	x	x
COc1ccc(CCNC(=O)CSc2nc(=O)n3cc(C)ccc3n2)cc1OC	n	n	x	n	n	x
SMILES	ELG1 genotoxic	FLuc modulator	KinaseGlo FLuc	Rab9 prom act	NPC1 promoter act	SMN2 splice enh
CCOc1ccccc1CNC(=O)c1cc(-c2ccc(OC)cc2)nc2ccc(C(C)C)cc12	x	n	x	x	x	x
CNc1oc(-c2ccc(Cl)cc2)nc1C#N	u	11µM	n	u	u	n
CCOc1ccc(NC(=S)NC(=O)/C=C/c2ccc(C)cc2)c([N+](=O)[O-])c1	u	u	n	n	n	x
Cc1ccc(N/N=C(\C#N)C(=N)N2CCCCCC2)cc1	1.83µM	2.69µM	n	0.794µM	0.501µM	2.24µM
CCCC(=O)Nc1ccc(NC(=O)c2cccc(OC)c2)cn1	n	n	x	n	n	x
COc1ccc(OC)c(N/C(C)=C/C(=O)c2ccccc2)c1	u	0.85µM	n	3.5µM	4µM	n
COc1ccc(NC(=O)Cn2cnc3c(nc4n3CCCCC4)c2=O)cc1Cl	x	n	x	x	x	x
CN(C)c1ccc(/C=C/C(=O)c2ccc3c(c2)OCCO3)cc1[N+](=O)[O-]	n	9.53µM	n	n	n	n
Fc1ccccc1Nc1n[nH]c(=S)s1	u	u	n	u	n	13µM
